Results reported in ChEMBL document CHEMBL4513146, “CO-ADD screening of Karazin Kharkiv National University (Ukraine) compounds”.
Measured potencies and affinities stand elsewhere.

What was measured:
Staphylococcus aureus = conditions: Concentration 32 ug.mL-1;; ASSAY_TEST Inhibition of Bacterial Growth; detection method Absorption (OD600); MEDIA CAMHB; plate type 384well; NBS; CORNING #3640; time 18 hr
Escherichia coli = conditions: Concentration 32 ug.mL-1;; ASSAY_TEST Inhibition of Bacterial Growth; detection method Absorption (OD600); MEDIA CAMHB; plate type 384well; NBS; CORNING #3640; time 18 hr

Row | Compound | Inhibition (Staphylococcus aureus) [%] | Inhibition (Escherichia coli) [%]
1 | COc1cc(NC(=O)Cn2nc3n(CCc4ccccc4)c(=O)c4ccccc4n3c2=O)cc(OC)c1 | 8.09 | -2.27
2 | COc1ccc(N(Cc2cccc(Cl)c2)S(=O)(=O)c2ccc3nncn3c2)cc1 | -10.84 | -8.34
3 | COc1cccc(-n2ccn3c(SCC(=O)c4cccc(Cl)c4)nnc3c2=O)c1 | -1.54 | 0.66
4 | Cc1c(Cl)cccc1-n1ccn2c(=S)[nH]nc2c1=O | 26.02 | 0.89
5 | O=C(Cn1nc2c(SCc3ccccc3)nccn2c1=O)NCc1ccc(Cl)cc1 | -0.34 | -19.62
6 | Cc1cccc(CN(c2ccc(F)cc2)S(=O)(=O)c2ccc3nnc(C)n3c2)c1 | 5.07 | -8.57
7 | Cc1cccc(Oc2nccn3c(=O)n(CC(=O)NCCCc4ccccc4)nc23)c1C | 9.48 | -1.44
8 | O=S(=O)(c1ccc2nncn2c1)N(Cc1cc(F)cc(F)c1)c1cccc(F)c1 | 5.24 | -5.68
9 | COc1ccccc1-n1ccn2c(SCc3cccc(F)c3)nnc2c1=O | 11.17 | -7.27
10 | CCOc1ccc(NC(=O)Cn2nc3c4cc(-c5ccc(C)c(C)c5)nn4ccn3c2=O)cc1 | -9.23 | 1.9
11 | Cc1cc(C)cc(Nc2nc(C)cc3nn(CC(=O)NC4CCCCC4)c(=O)n23)c1 | 14.04 | -1.15
12 | COc1cccc(Sc2nc3ccccc3n3c(=O)n(CC(=O)Nc4ccc(C)c(C)c4)nc23)c1 | 2.16 | 0.23
13 | Cc1nnc2c(S(=O)(=O)N(Cc3cc(F)cc(F)c3)c3cccc(F)c3)cccn12 | 8.19 | -6.31
14 | COc1cc(NC(=O)Cn2nc3ccc(SC4CCCCC4)nn3c2=O)cc(OC)c1 | -2.94 | -6.19
15 | COc1cc(OC)c(NC(=O)Cn2nc3c(Oc4cccc(C)c4C)nccn3c2=O)cc1Cl | 1.15 | -3.57
16 | COc1cccc(-n2ccn3c(SCc4cccc(C)c4)nnc3c2=O)c1 | 13.81 | -5.33
17 | CCCCNC(=O)Cn1nc2n(Cc3ccco3)c(=O)c3sccc3n2c1=O | 2.23 | -5.07
18 | COc1cccc(Oc2nccn3c(=O)n(CC(=O)Nc4ccc(C)cc4Cl)nc23)c1 | 10.57 | -3.8
19 | O=C(Cn1nc2ccc(SC3CCCCC3)nn2c1=O)Nc1ccc2c(c1)CCC2 | 4.8 | -2.69
20 | Cc1ccc(F)cc1NC(=O)CSc1nc2ccccc2n2c(C(C)C)nnc12 | 9.29 | -3.01
21 | CCCCc1ccc(NC(=O)Cn2nc3c(Sc4ccccc4CC)nccn3c2=O)cc1 | -7.41 | -10.67
22 | COc1cccc(-n2ccn3c(SCC#N)nnc3c2=O)c1 | 16.24 | 0.96
23 | CCc1nnc2c(S(=O)(=O)N(Cc3cccc(OC)c3)c3cccc(C)c3)cccn12 | 10.64 | -1.22
24 | Cn1c(=O)c2sccc2n2c(=O)n(Cc3ccc(Cl)cc3)nc12 | 3.13 | -4.41

Row | Compound | Inhibition (Staphylococcus aureus) [%] | Inhibition (Escherichia coli) [%]
25 | COC(=O)c1ccccc1NC(=O)Cn1nc2c(Oc3cccc(OC)c3)nccn2c1=O | -4.11 | -21.29
26 | CCOC(=O)c1cccc(NC(=O)CSc2nc3ccccc3n3c(C(C)C)nnc23)c1 | 7.87 | -1.12
27 | CCCCc1ccc(NC(=O)Cn2c(=O)c3nnc(CCC)n3c3ccccc32)cc1 | 2.94 | -1.42
28 | COc1ccc(-c2nc(CSc3nc4ccccc4n4c(C(C)C)nnc34)c(C)o2)cc1 | -9.17 | -2.62
29 | COc1ccc(-c2cc3c4nn(CC(=O)Nc5ccc(OC)cc5OC)c(=O)n4ccn3n2)cc1 | 6.72 | -3.4
30 | Cc1ccc(Oc2nccn3c(=O)n(CC(=O)Nc4ccc(C)cc4Br)nc23)cc1 | 4.05 | -2.42
31 | COc1ccc(NC(=O)Cn2nc3c(Oc4cccc(OC)c4)nccn3c2=O)cc1 | 14.33 | -3.37
32 | COC(=O)c1ccc(NC(=O)CSc2nnc3c4cc(-c5ccc(OC)cc5)nn4ccn23)cc1 | 8.99 | 0.03
33 | CCCCN(C)c1ccc2nnc(CCc3nc(-c4cc(OC)cc(OC)c4)no3)n2n1 | -6.16 | -4.97
34 | COc1ccc(NC(=O)c2ccc3nn(CC(=O)Nc4cc(Cl)ccc4OC)c(=O)n3c2)cc1 | 7.85 | -6.87
35 | CCOc1ccc(-n2ccn3c(SCC(=O)Nc4ccc(C)cc4)nnc3c2=O)cc1 | 15.66 | 2.17
36 | O=C(Cn1nc2c(N3CCOCC3)nc3ccccc3n2c1=O)Nc1ccccc1Br | 3.23 | -2.52
37 | CC1CCCN(c2nccn3c(=O)n(CC(=O)Nc4ccc(Br)cc4F)nc23)C1 (configuration not stated) | 12.44 | 0.2
38 | CCCCOc1ccc(-c2cc3c4nnc(SCC(=O)N(CC)c5ccccc5)n4ccn3n2)cc1 | 7.98 | -2.57
39 | Cc1cccc(NC(=O)Cn2nc3c4cc(-c5ccc(Cl)cc5)nn4ccn3c2=O)c1 | 3.19 | -7.53
40 | COc1ccc(NC(=O)Cn2nc3ccc(-c4ccc(C)c(C)c4)nn3c2=O)cc1OC | 11.61 | -6.17
41 | Cc1cc(C)c(NC(=O)Cn2nc3n(C)c(=O)c4c(c(-c5ccccc5)cn4C)n3c2=O)c(C)c1 | 6.14 | 1.74
42 | COc1ccccc1-n1ccn2c(SCc3ccc(Cl)cc3)nnc2c1=O | 7.4 | -9
43 | Cc1ccc(-c2ccc3nn(CC(=O)Nc4c(C)cccc4C)c(=O)n3n2)cc1C | -0.95 | -11.36
44 | O=C(CSc1nnc2c3cc(-c4ccc(F)cc4)nn3ccn12)NCc1ccc(Cl)cc1 | -3.32 | -11.03
45 | CSc1cccc(NC(=O)Cn2nc3c(SC4CCCCC4)nccn3c2=O)c1 | -5.93 | -5.86
46 | COc1ccccc1-n1ccn2c(SCC(=O)Nc3ccc(C)cc3Cl)nnc2c1=O | 8.71 | -9.42
47 | COc1ccccc1Cn1c(=O)c2sccc2n2c(=O)n(Cc3ccc(Br)cc3)nc12 | 5.17 | 2.24
48 | Cc1cccc(Sc2nccn3c(=O)n(CC(=O)N4CCN(c5ccc(F)cc5)CC4)nc23)c1 | -10.95 | -6.75

Row | Compound | Inhibition (Staphylococcus aureus) [%] | Inhibition (Escherichia coli) [%]
49 | O=c1c2sccc2n2c(=O)n(Cc3ccc(Br)cc3)nc2n1CCc1ccccc1 | -9.4 | -11.48
50 | O=C(Cn1nc2c3sc(N4CCCC4)nc3ncn2c1=O)Nc1ccc(F)c(Cl)c1 | 15.3 | 1.03
51 | CCN(C(=O)CSc1nnc2c3cc(-c4ccc(OC)cc4)nn3ccn12)c1ccccc1 | 5.44 | -0.03
52 | COc1cccc(CNC(=O)CSc2nnc3c4cc(-c5cc(C)ccc5C)nn4ccn23)c1OC | 5.75 | -5.6
53 | COc1ccc(-n2ccn3c(=O)n(Cc4cc(C)ccc4C)nc3c2=O)cc1Cl | 5.41 | -0.01
54 | COc1cc(OC)c(NC(=O)Cn2nc3c4c5c(sc4ncn3c2=O)CC(C)CC5)cc1Cl (configuration not stated) | 7.09 | 1.97
55 | O=C(Cn1nc2c3cc(-c4ccc(F)cc4)nn3ccn2c1=O)N1CCN(c2ccccc2F)CC1 | -6.33 | 3.42
56 | O=C(CSc1nnc2c3cc(-c4ccccc4)nn3ccn12)NCc1ccc(Cl)cc1 | 6.91 | -1.12
57 | COC(=O)c1ccc(CN(c2cccc(F)c2)S(=O)(=O)c2ccc3nncn3c2)o1 | 9.42 | -3.46
58 | COc1cccc(CN(c2cccc(C)c2)S(=O)(=O)c2ccc3nnc(C)n3c2)c1 | 1.31 | -6.19
59 | COc1cc(NC(=O)CSc2nnc3c(=O)n(-c4cccc(OC)c4)ccn23)cc(OC)c1 | 2.57 | -9.3
60 | CCCCN(CC)c1ccc2nnc(CCc3nc(-c4ccc(OCc5ccccc5)cc4)no3)n2n1 | 4.18 | -2.08
61 | O=C(Cn1nc2ccc(-c3ccc(Cl)cc3)nn2c1=O)NC1CCCC1 | 12.95 | 1.75
62 | COc1cccc(CNC(=O)CSc2nnc3ccc(C(=O)Nc4cccc(F)c4)cn23)c1 | 9.49 | -5.27
63 | Cc1cc2nn(CC(=O)Nc3ccccc3C)c(=O)n2c(Nc2ccc(F)c(C)c2)n1 | 4.45 | -4.23
64 | COc1ccc(NC(=O)Cn2nc3c(N4CCOCC4)nccn3c2=O)c(OC)c1 | 14.25 | -1.5
65 | CCCCOc1ccc(-c2cc3c4nnc(SCC(=O)Nc5ccc(CC)cc5)n4ccn3n2)cc1 | -9.56 | -11.54
66 | Cc1cccc(N(C)C(=O)Cn2nc3cc(C)nc(Nc4ccc(C)c(F)c4)n3c2=O)c1 | -15.22 | 0.9
67 | COc1cccc(-n2ccn3c(SCC(=O)c4ccc(Br)cc4)nnc3c2=O)c1 | 12.63 | 0.58
68 | CCc1nnc2c(SCC(=O)Nc3cccc(OC)c3)nc3ccccc3n12 | 0.35 | -7.16
69 | COc1ccc(C)cc1NC(=O)CSc1nc2ccccc2n2cnnc12 | 16.59 | 4.56
70 | CCc1ccccc1Sc1nccn2c(=O)n(CC(=O)Nc3ccc(OC)c(Cl)c3)nc12 | 1.89 | -5.89
71 | Cc1ccc(-c2ccc3nn(CC(=O)N4CCN(c5ccccc5)CC4)c(=O)n3n2)cc1C | 8.01 | 2.66
